Where “and” joins values, the source holds several entries; their conditions need not be identical. Identical values can stand only once. Records with an inconclusive call do not appear. Calls of active or inactive are those of the source. Unless noted, calls come from the whole dose curve; as a rule, active = well fitted curve in the direction sought with a large enough effect; inconclusive = small, poorly fitted or top-dose-only effect, or another doubt; inactive = no such curve, though single readings can be large; an effect the other way counts as inactive or inconclusive. Where only a bound is given, the exact number is not on record here.

Experiment [1] is described as follows: Cell Viability - SK-N-SH (AID 435; calls by dose curve;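 note: potency is the fitted concentration of half-maximal effect; compound exposure lasted 40 h at 37 °C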). The conditions noted are these: SK-N-SH neuroblastoma cell viability qHTS. The procedure, abridged:
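SK-N-SH neuroblastoma cells (1500/well) treated 40 h at 37 °C in complete medium; viability read as cellular ATP by CellTiter-Glo luminescence. Normalized to DMSO and 100 uM tamoxifen; AC50 from Hill fits of qHTS concentration-response.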
Background: qHTS replaces the single test concentration by a dilution series.

Experiment [2] can be described thus: Cell Viability - N2a (AID 540).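 Note: plate controls were DMSO alone for no effect and tamoxifen control for full effect; nearly all actives have a fitted effect of over 45% in size.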 The settings on record: N2a mouse neuroblastoma cell viability; activity change, negative = cytotoxicity: at 92.2 µM (top of the series). The essentials:
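N2a mouse neuroblastoma, 1500 cells/well, 5 hr settle; compound 40 hr, 37 °C; CellTiter-Glo 20 min RT; luminescence; Hill-fit AC50.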

Experiment [3] can be described thus: Cell Viability - Renal Proximal Tubule (AID 545). Note: nearly all actives have a fitted effect of over 40% in size. The settings on record: renal proximal tubule cells viability; series mostly up to 91.7 µM. The procedure, abridged: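 Rat renal proximal tubule primary cells, 1000/well, exposed to compounds for 40 hr at 37 °C in complete medium; cellular ATP read by CellTiter-Glo luminescence. AC50 from concentration-response fitted with standard Hill equation.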

The nature of experiment [4]: Cellular Toxicity (caspase-3) Jurkat (AID 655).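 Note: cells exposed to compound for 16 h at 37 °C before reading.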 Note: potency is the fitted concentration of half-maximal effect. The settings on record: Jurkat caspase-3 activation, luminescence; caspase-3 activation: at 92.2 µM (top of the series), DMSO = 0%, tamoxifen = 100%. The procedure, abridged: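 Jurkat cells (5000/well) in complete medium exposed 16 h at 37 C; caspase-3/7 activity read by Caspase-Glo luminescence after 20 min at room temperature. Normalized to DMSO and 100 uM tamoxifen; AC50 from Hill fits.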

Experiment [5] concerns the target Cytochrome P450 3A4 (Homo sapiens) (UniProt P08684). Kind of experiment: qHTS Assay for Inhibitors and Substrates of Cytochrome P450 3A4 (AID 884). Note: % is set by controls: 0 for no effect and ±100 for the full control effect; nearly all actives have a fitted effect of over 50% in size. The conditions noted are these: recombinant CYP3A4, Luciferin-PPXE luminescence; series mostly up to 57.1 µM. The essentials:
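Luminescent readout of luciferin produced by CYP3A4 (20 nM) dealkylation of Luciferin-PPXE, 25 uM (its KM). NADPH-driven reaction ran 60 min at RT after 10 min compound preincubation; data scaled to 57 uM ketoconazole as 100% inhibition.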

Experiment [6] in a line: Cell Viability - LYMP2-001 (AID 921).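 Note: 0% = DMSO only and full inhibition = tetraoctylammonium bromide control wells; nearly all actives have a fitted effect of over 70% in size.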 The conditions noted are these: LYMP2-001 lymphoblastoid cell viability; series mostly up to 92.2 µM. The procedure, abridged: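 Human lymphoblastoid LYMP2-001 cells, 2500 per well, in complete medium, treated 24 h at 37 C. Viability from cellular ATP by CellTiter-Glo luminescence; AC50 from Hill-equation fits of qHTS concentration-response.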

Experiment [7] can be described thus: MultiTox-Fluor Cytotoxicity Assay - LYMP1-002 - Dead Cells (AID 960).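 Note: 0% = DMSO and 100% = tetraoctylammonium bromide; nearly all actives have a fitted effect of over 60% in size.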 The conditions noted are these: LYMP1-002 lymphoblastoid cells, dead-cell protease fluorescence; series mostly up to 46.1 µM. The essentials: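 Readout: fluorescence at 485/520 from cell-impermeant bis-AAF-R110 cleaved by proteases leaking from damaged cells. LYMP1-002 lymphoblastoid line, 16 hr compound treatment at 37 C, concentration-response in qHTS format; Hill-equation AC50 values.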

Experiment [8] can be described thus: Cell Viability - LYMP2-005 (AID 967).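 Note: plate controls were DMSO only for no effect and 92 µM tetraoctylammonium bromide control for full effect.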 The conditions noted are these: LYMP2-005 lymphoblastoid cell viability; series mostly up to 92.2 µM. The procedure, abridged: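 Human lymphoblastoid LYMP2-005 cells, 2,500 per well in complete medium, rested 5 h at 37C then compound-treated 24 h at 37C. Intracellular ATP read by CellTiter-Glo luminescence after 30 min at room temperature; AC50 from Hill-equation fits of concentration-response data.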

A short description of experiment [9]: Cell Viability - LYMP2-015 (AID 971).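 Note: 0% = DMSO only and full effect = 92 µM tetraoctylammonium bromide; nearly all actives have a fitted effect of over 55% in size.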 The settings on record: LYMP2-015 lymphoblastoid cell viability; series mostly up to 92.2 µM. The procedure, abridged:
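qHTS cytotoxicity: 2500 cells/well, 5 hr 37 C, compound 24 hr 37 C, CellTiter-Glo 30 min RT, luminescence. Loss of ATP = toxicity; AC50 via standard Hill fit.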

The nature of experiment [10]: Cell Viability - LYMP2-002 (AID 977).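 Note: compound exposure lasted 24 h at 37 °C; plate controls were DMSO only for no effect and 92 µM tetraoctylammonium bromide for full effect.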 The settings on record: LYMP2-002 lymphoblastoid cell viability, qHTS; series mostly up to 92.2 µM. The procedure, abridged:
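Human lymphoblastoid cells (2500/well) in complete medium were preincubated 5 hr at 37 C, then exposed to compounds for 24 hr at 37 C. Intracellular ATP was read by CellTiter-Glo luminescence; AC50 came from Hill-equation concentration-response fits.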

The nature of experiment [11]: Cell Viability - LYMP2-010 (AID 981). Note: % is set by controls: 0 for no effect and ±100 for the full control effect; nearly all actives have a fitted effect of over 55% in size. The settings on record: LYMP2-010 lymphoblastoid cell viability, qHTS; series mostly up to 92.2 µM. The procedure, abridged: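 qHTS cytotoxicity, 1536-well: 2500 cells/well, 5 hr settle, 24 hr compound at 37 C, CellTiter-Glo 30 min RT, luminescence read. Decrease in ATP = toxicity; AC50 via standard Hill equation. Positive control tetraoctylammonium bromide.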

The nature of experiment [12]: Cell Viability - LYMP2-020 (AID 986).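 Note: plate controls were DMSO only for no effect and tetraoctylammonium bromide at 92 µM for full effect; nearly all actives have a fitted effect of over 55% in size.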 The conditions noted are these: series mostly up to 92.2 µM. The essentials:
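qHTS, 2500 cells/well; 5 hr then 24 hr compound exposure, 37 C; CellTiter-Glo luminescence after 30 min RT; ATP decrease taken as cytotoxicity; AC50 via Hill equation; tetraoctylammonium bromide positive control.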

Experiment [13] is described as follows: Cell Viability - LYMP2-022 (AID 987).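 Note: 0% = DMSO alone and full effect = tetraoctylammonium bromide at 92 µM; nearly all actives have a fitted effect of over 55% in size.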 The settings on record: LYMP2-022 lymphoblastoid cell viability; series mostly up to 92.2 µM. The procedure, abridged:
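Luminescent ATP read-out (CellTiter-Glo, 30 min, RT) after 24 hr, 37 C compound exposure of 2500 human lymphoblastoid cells/well in complete medium. Cytotoxicity taken as concentration-dependent ATP loss; AC50 from standard Hill equation.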

Experiment [14] is described as follows: qHTS assay for small molecule agonists of retinoid X receptor alpha signaling (AID 588544). The settings on record: HEK293T RXRa-UAS-bla, beta-lactamase reporter, 18 h; 530 nm emission.
In experiment [15] the target is Thyroid hormone receptor beta (Homo sapiens) (UniProt P10828). Description: qHTS assay for small molecule agonists of thyroid hormone receptor beta signaling (AID 588545; calls by dose curve;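 note: 0% = DMSO only and 100% = 10 nM T3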). The conditions noted are these: TR-UAS-bla GripTite HEK 293, beta-lactamase ratio, agonist mode, 18 h; series mostly up to 76.7 µM. The essentials: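 TR-UAS-bla-GripTite HEK 293 cells in medium with 2% charcoal/dextran FBS, 0.1 mM NEAA and 1 mM sodium pyruvate were treated with titrated compounds for 18 hrs at 37 C. Beta-lactamase reporter was read with CCF4 dye (ex 405, em 460/530 nm); EC50 from Hill fits.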
Thyroid hormone receptor beta (Homo sapiens), sequence (P10828 whole entry, looked up): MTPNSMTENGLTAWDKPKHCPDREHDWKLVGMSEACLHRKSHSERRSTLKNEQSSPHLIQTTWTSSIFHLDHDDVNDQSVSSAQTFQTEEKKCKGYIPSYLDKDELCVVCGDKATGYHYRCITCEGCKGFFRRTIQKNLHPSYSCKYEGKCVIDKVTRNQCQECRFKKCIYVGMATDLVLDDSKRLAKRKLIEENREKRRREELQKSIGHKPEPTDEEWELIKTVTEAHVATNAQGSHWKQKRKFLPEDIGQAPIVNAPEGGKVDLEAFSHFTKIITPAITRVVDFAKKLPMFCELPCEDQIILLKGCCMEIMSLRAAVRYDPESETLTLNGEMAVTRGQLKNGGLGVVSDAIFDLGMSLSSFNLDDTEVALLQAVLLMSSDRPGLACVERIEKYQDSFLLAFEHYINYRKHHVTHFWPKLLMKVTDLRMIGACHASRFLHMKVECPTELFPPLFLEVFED

Experiment [16] can be described thus: qHTS assay for small molecule antagonists of retinoid X receptor alpha signaling (AID 588546; active = well fitted inhibition curve with a large enough effect in the signal ratio, with a control signal flat, not every such curve was filed as active; the % refers to the signal ratio;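 note: cells stimulated with 9-cis-retinoic acid as agonist; % is set by controls: 0 for no effect and ±100 for the full control effect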). The conditions noted are these: HEK293T RXRa-UAS-bla, beta-lactamase ratio, antagonist mode; measured here: W530 green channel, cytotoxicity proxy. The procedure, abridged: (§1)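 Beta-lactamase reporter inhibition, read as CCF4 fluorescence ratio (ex 405, em 460/530 nm) after 2 h at RT. HEK293T UAS-bla cells, 2500/well, were stimulated with 9-cis-RA at 500 or 100 nM final alongside test compound for 18 h at 37 C.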

Experiment [17] concerns the target Retinoic acid receptor RXR-alpha (Homo sapiens) (UniProt P19793). Described as above. The conditions noted are these: HEK293T RXRa-UAS-bla, beta-lactamase ratio, antagonist mode. The procedure, abridged: as §1
Experiment [18] addresses Thyroid hormone receptor beta (Homo sapiens) (UniProt P10828). Description: qHTS assay for small molecule antagonists of thyroid hormone receptor beta signaling (AID 588547; active = well fitted inhibition curve with a large enough effect in the signal ratio, with a control signal flat, not every such curve was filed as active; the % refers to the signal ratio;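 note: cells stimulated with 0.4 nM T3 agonist during compound exposure; % is set by controls: 0 for no effect and ±100 for the full control effect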). The conditions noted are these: TR-UAS-bla HEK293, beta-lactamase ratio, antagonist mode, 18 h. The procedure, abridged: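 Inhibition of T3-driven (0.4nM final) beta-lactamase reporter activity was measured over 0.59 nM to 92 uM compound after 18 h at 37 C. The cells were GripTite HEK293 TR-UAS-bla in charcoal/dextran-stripped serum, with CCF4 ratio read-out and IC50 from Hill fits.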

Experiment [19] concerns the target Tumor necrosis factor (Homo sapiens) (UniProt P01375). Description: qHTS assay to identify small molecules that stimulate Tumor Necrosis Factor-alpha (TNF-alpha) secretion (AID 651757; active = well fitted curve in the direction sought with a large enough effect in the signal ratio; the % refers to the signal ratio; note: 0% is about no effect). The conditions noted are these: Human cells, HTRF 665/615 ratio; series mostly up to 92.2 µM. The procedure, abridged:
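THP-1 cells, 3000/well; compound 17 hrs, 37 C; add cryptate/XL665 anti-TNF-alpha antibody pair; 3 hr RT; TR-FRET (HTRF) read of secreted TNF-alpha. Quantitative HTS format.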

A short description of experiment [20]: Cellular Toxicity (caspase-3) MRC-5 (AID 659). The conditions noted are these: MRC-5 cells, luminescence, normalized: DMSO 0%, 10 µM staurosporine 100%; series mostly up to 91.7 µM. The essentials: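 Luminescent Caspase-Glo 3/7 read-out (1 h, room temperature) after a 16 h, 37 °C compound exposure of MRC-5 lung fibroblasts at 1500 cells/well. Concentration-response AC50 from Hill equation; 0% DMSO, 100% 10 uM staurosporine.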

Tumor necrosis factor (Homo sapiens), sequence (P01375 whole entry, looked up): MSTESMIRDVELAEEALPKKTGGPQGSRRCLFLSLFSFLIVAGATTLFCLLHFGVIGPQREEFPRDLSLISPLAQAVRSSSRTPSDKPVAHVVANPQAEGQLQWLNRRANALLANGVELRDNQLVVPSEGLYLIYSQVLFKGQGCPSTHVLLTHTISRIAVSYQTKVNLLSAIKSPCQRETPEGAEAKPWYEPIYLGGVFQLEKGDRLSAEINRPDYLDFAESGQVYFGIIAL
Cytochrome P450 3A4 (Homo sapiens), sequence (P08684 whole entry, looked up): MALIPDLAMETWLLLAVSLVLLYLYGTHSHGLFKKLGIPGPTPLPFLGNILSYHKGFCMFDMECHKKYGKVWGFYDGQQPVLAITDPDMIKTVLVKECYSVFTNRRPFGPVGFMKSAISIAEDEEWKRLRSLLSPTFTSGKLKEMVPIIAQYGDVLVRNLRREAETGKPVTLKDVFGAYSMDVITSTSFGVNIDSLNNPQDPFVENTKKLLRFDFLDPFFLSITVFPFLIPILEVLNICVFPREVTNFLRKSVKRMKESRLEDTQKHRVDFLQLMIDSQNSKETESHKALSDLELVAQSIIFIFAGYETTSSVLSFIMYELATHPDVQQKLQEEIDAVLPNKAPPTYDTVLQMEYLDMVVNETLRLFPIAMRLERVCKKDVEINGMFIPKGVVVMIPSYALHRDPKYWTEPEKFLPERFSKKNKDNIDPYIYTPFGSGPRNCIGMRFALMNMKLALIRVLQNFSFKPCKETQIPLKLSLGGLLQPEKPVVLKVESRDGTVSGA
Retinoic acid receptor RXR-alpha (Homo sapiens), sequence (P19793 whole entry, looked up): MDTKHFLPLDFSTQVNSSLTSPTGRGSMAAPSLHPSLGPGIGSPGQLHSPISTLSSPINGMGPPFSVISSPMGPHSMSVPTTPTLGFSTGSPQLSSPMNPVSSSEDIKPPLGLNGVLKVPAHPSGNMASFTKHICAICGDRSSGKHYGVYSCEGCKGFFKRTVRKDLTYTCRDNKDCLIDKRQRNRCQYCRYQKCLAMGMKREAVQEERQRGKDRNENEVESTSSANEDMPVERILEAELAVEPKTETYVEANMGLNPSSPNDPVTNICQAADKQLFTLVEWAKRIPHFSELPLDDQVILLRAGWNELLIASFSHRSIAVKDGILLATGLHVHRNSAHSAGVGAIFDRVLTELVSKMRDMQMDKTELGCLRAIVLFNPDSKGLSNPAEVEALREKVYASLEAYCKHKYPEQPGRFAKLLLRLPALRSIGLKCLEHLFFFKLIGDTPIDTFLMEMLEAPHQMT

Regarding `ClCC(Cl)CCl`, the Potency in [1] was > 92 µM (inactive). Also, the Potency entry in experiment [2], in [5], in experiment [6], in [7], in experiment [8] and in experiment [9] was “inactive” each time. Also, the Potency entry in experiment [10], in [11], in [12], in experiment [13] and in [15] was “inactive” each time. Moreover, the compound was called inactive in experiment [3] and in [19]. Besides, in experiment [4], the caspase-3 activation was 1.95% (inactive). The max response is -14.4% and -17.5% in experiment [14]; 0.286% and -10.8% in experiment [16]; 11.2% (inactive) and -5.45% (inactive) in [17]. Also, the activity change % (negative = inhibition) in experiment [18] is 0.0158% (inactive) and 2.43% (inactive).
With `CCCCC(CC)COC(=O)c1ccc(C(=O)OCC(CC)CCCC)c(C(=O)OCC(CC)CCCC)c1` (configuration not stated), the Potency in experiment [1] was > 92 µM (inactive). The Potency result in experiment [2], in experiment [5], in experiment [6], in [7], in experiment [8] and in experiment [10] was “inactive” each time. Besides, the Potency entry in experiment [11], in experiment [12], in experiment [13] and in [15] was “inactive” each time. For the same compound, the compound was classed as inactive in experiment [3], in experiment [20] and in experiment [19]. Moreover, the max response in [14] is -8.52%; in experiment [16] it was -7.98%; in [17], 5.41% (inactive). Also, the activity change % (negative = inhibition) in [18] was 11.5% (inactive).
On to `Nc1cccc2ccccc12`, for which the Potency in experiment [1] was > 92 µM (inactive); in [4], 25.1 µM (active). Further, the Potency result in experiment [2], in [7], in experiment [8], in experiment [10], in experiment [11] and in experiment [12] was “inactive” each time. In addition, the Potency result in experiment [15] was “inactive”. Moreover, the outcome in experiment [3], in experiment [20] and in experiment [19] was inactive. Besides, the max response in experiment [16] is -8.8%; in [17], -9% (inactive). Besides, in [18], the activity change % (negative = inhibition) is 1.61% (inactive).
With `CC(C)[C@]12CC(=O)[C@H](C)[C@H]1C2`, the Potency in experiment [1] was > 92 µM (inactive). Besides, the Potency result in [2], in experiment [5], in experiment [6], in experiment [7], in experiment [8] and in experiment [9] was “inactive” each time. In addition, the Potency result in [10], in [11], in [12], in [13] and in [15] was “inactive” each time. In addition, the call in experiment [3], in [20] and in [19] was inactive. The caspase-3 activation in [4] is 0.322% (inactive). In addition, the max response in experiment [14] was -6.67% and -9.54%; in [16], -7.72% and -9.15%; in experiment [17], 7% (inactive) and 0.913% (inactive). Moreover, the activity change % (negative = inhibition) in [18] is -3.76% (inactive) and 6.48% (inactive).

Values taken from PubChem BioAssay (NCATS).
